Rows were chosen to be rich in hits. Some 4.7% of all compounds tested hit in one or more screens of this group.
tim23-1 inh: growth inhibitors of tim23-1 mutant yeast; inhibition, % at 20 µM; AID 463212; actives 1.3% (n = 330,000); S. cerevisiae tim23-1 growth, BacTiter-Glo luminescence, 24 h;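 active means growth inhibition of the mutant yeast at or above 50%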;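 further: temperature-sensitive mutant grown at 25 °C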
TIM10 inh: inhibits growth of TIM10 yeast strain. S. cerevisiae TIM10 strain growth, BacTiter-Glo luminescence, 24 h. inhibition, % at 10 µM. actives 1.4% (n = 330,000);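 active means inhibition of 40% or more at the single tested concentration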;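 further: wild-type TIM10 isogenic control strain grown at permissive 25 °C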
SKKanGAS inh: inhibitors of SKKanGAS S. pyogenes growth in kanamycin (SK-promoter or general growth effect) | BacTiter-Glo, 6 h | inhibition, % at 7.5 µM | actives 1.3% (n = 300,000);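 active means mean replicate score, as percent of positive control median, at least 50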;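 further: strain carries kanamycin resistance gene driven by streptokinase promoter and grows in 40 µg/ml kanamycin; loss of luminescence reflects streptokinase promoter inhibition or plain growth inhibition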
PfHsp90 set2: growth inhibition of yeast expressing Plasmodium Hsp90. S. cerevisiae expressing PfHsp90, BacTiter-Glo ATP, 48 h; yeast lacking PDR1 and PDR3 efflux regulators. inhibition, % at 9.4 µM. actives 0.32% (n = 310,000);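 active means every replicate shows inhibition above about 80%, whatever the replicate mean, limit read from the data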
EBI2 antag: antagonists of human EBI2 receptor; P32249; EBI2 beta-arrestin recruitment, luminescence, 7a,25-OHC stimulated; inhibition, % at 5 µM; actives 0.81% (n = 360,000); in the data active means inhibition above about 38%;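 further: enzyme fragment complementation signal reports receptor beta-arrestin coupling in cells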
Target sequence (P32249 whole entry, looked up, the tested form may be a part): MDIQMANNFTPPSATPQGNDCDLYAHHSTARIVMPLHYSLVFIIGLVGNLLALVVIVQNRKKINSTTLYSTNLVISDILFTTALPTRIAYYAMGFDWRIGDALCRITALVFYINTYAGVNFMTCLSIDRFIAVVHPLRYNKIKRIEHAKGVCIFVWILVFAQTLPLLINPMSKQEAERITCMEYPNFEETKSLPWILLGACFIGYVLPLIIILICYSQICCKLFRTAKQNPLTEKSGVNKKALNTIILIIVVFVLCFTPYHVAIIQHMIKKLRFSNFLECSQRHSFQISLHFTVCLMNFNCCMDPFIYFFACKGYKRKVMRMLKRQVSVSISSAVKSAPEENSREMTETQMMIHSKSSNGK
tim10-1 inh: growth inhibitors of tim10-1 mutant yeast. S. cerevisiae tim10-1 ts strain growth, BacTiter-Glo, 24 h. inhibition, % at 20 µM. actives 2.2% (n = 330,000). AID 463190;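 active means inhibition of at least 40%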;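 further: mutant grown at 25 °C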
Each line names hits and unclear results; the compound was inactive in the other large screens.

S=C1SCN(Cc2cccnc2)CN1Cc1cccnc1	PfHsp90 set2 85.1
N=C1/C(=C\c2ccc(-c3cccc(C(=O)O)c3)o2)C(=O)N=C2SC=C(c3ccccc3)N12	SKKanGAS inh 79.0
CCc1ccc(C2=NN(c3ccc(S(N)(=O)=O)cc3)C(c3ccc(F)cc3)C2)cc1 (stereo not drawn)	SKKanGAS inh 102
Cc1ccn2c(=O)nc(SCC(=O)NCCc3ccccc3)nc2c1	none (no result: PfHsp90 set2)
Cc1ccc(CCNC(=O)C2CCC(=O)N2C2CCCC2)cc1 (stereo not drawn)	none
O=C(Nc1ccc(Br)cc1C(=O)O)c1ccc2c(c1)C(=O)N(Cc1ccccc1)C2=O	SKKanGAS inh 76.0 (no result: PfHsp90 set2)
CCCCCCCCN1C(=O)[C@H](CC(=O)N2CCC(c3ccccc3)CC2)C[C@@]2(C(=O)OC)CCCCC=C12	none (no result: tim23-1 inh, TIM10 inh, SKKanGAS inh, PfHsp90 set2, tim10-1 inh)
CC(C)(C)N(Cc1ccccc1)C(=O)CSc1nnc(CNc2ccc(F)cc2)o1	EBI2 antag 46.9
O=C(CC1SC(=Nc2ccccc2)N(CCc2c[nH]c3ccccc23)C1=O)Nc1ccccc1F (stereo not drawn)	SKKanGAS inh 86
COCc1cc(Sc2c(Cl)cccc2Cl)nc(-c2ccccc2)n1	SKKanGAS inh 66
O=C(CN1C(=O)COc2ccccc2C1=O)c1ccc2c(c1)OCCO2	none
O=C(Nc1nnc(-c2ccc(Cl)cc2)o1)c1cccc(N2C(=O)CCC2=O)c1	SKKanGAS inh 70
COc1ccc(-c2cc(C(F)(F)F)nc(N3CCN(c4ccc(F)cc4)CC3)n2)cc1OC	none (no result: tim23-1 inh, TIM10 inh, tim10-1 inh)
N#CC(C#N)=C1C=CC=CN1/C(=C\c1ccco1)C(=O)c1ccc(Br)cc1	EBI2 antag 76.7 (no result: tim23-1 inh, TIM10 inh, SKKanGAS inh, tim10-1 inh)
CCOC(=O)CSc1nc(N)c(C#N)c(-c2ccc(OCC)cc2)c1C#N	none
O=C(Cn1nc(CNc2ccc(Cl)cc2)[n+]2c1CCCCC2)c1ccc(Br)cc1	SKKanGAS inh 84.0
O=C(Oc1ccccc1)c1cc(O)c(O)c(O)c1	none (no result: tim23-1 inh, TIM10 inh, SKKanGAS inh, PfHsp90 set2, tim10-1 inh)
O=C(c1ccc(Cl)c(Cl)c1)N1CCC(=O)N(C(COCc2ccc(Cl)cc2)Cc2ccccc2)CC1 (stereo not drawn)	SKKanGAS inh 50.5
Cc1csc(NC(=O)c2ccc3ccccc3n2)n1	SKKanGAS inh 59.8
CN1C(=O)Cc2cc(S(=O)(=O)N3CCN(c4ccccc4F)CC3)ccc21	none
O=C(O)COc1cccc(/C=C2/SC(=S)N(Cc3ccccc3)C2=O)c1	none
CCN1CCN(Cc2ccc(NC(=O)c3ccc(C)c(NC(=O)c4ccc5n[nH]nc5c4)c3)cc2C(F)(F)F)CC1	none
CCCC(=O)NC(c1ccc(Cl)cc1Cl)c1ccc2cccnc2c1O (stereo not drawn)	SKKanGAS inh 89
Nc1ccc(S(=O)(=O)c2ccccc2)nc1	none
Cc1ccc(NC(=O)CN2C(=O)NC(Cc3ccccc3)C2=O)c(Br)c1 (stereo not drawn)	none
COc1ccccc1NC(=O)c1cc2cc(Br)ccc2cc1O	SKKanGAS inh 53 (no result: tim23-1 inh, TIM10 inh, tim10-1 inh)
Cc1ccccc1-n1c(SCC(=O)NC(N)=O)nc2sc(-c3ccccc3)cc2c1=O	SKKanGAS inh 86
Cc1cc[n+](C2=C([O-])c3ccccc3C(=O)/C2=N\S(=O)(=O)c2cccs2)cc1C	none
CC(C)C(=O)NC(c1cccc([N+](=O)[O-])c1)c1ccc2cccnc2c1O (stereo not drawn)	PfHsp90 set2 119
CCCCNC(=S)Nc1ccc(Oc2ccccc2)cc1	none
COC(=O)CCC(=O)Nc1cccc([N+](=O)[O-])c1	none
COC(=O)c1nc(NC(=S)NC(=O)c2cccs2)sc1C	SKKanGAS inh 60 (no result: PfHsp90 set2)
C#CCOCCOCCOCCNc1nc(N2CCN(C(=O)CCCCCCCCCCNC(=O)Cn3cc(C[C@@H](C)O)nn3)CC2)nc(N2CCN(C(=O)CCCCCCCCCCNC(=O)Cn3cc(C[C@@H](C)O)nn3)CC2)n1	none (no result: SKKanGAS inh)
O=C(NC(CO)Cc1ccc([N+](=O)[O-])cc1)C(Cl)Cl (stereo not drawn)	SKKanGAS inh 96.8
C#CCn1c2ccccc2c2nc3ccccc3nc21	none
Cc1cccc(NC(=O)CSc2nncn2-c2ccccn2)c1	none
C=CCn1c(SCc2c(C)noc2C)nc2ccccc2c1=O	none
CNC1=C(N(C(C)=O)c2ccc(Br)cc2)C(=O)c2ccccc2C1=O	SKKanGAS inh 56.5 (no result: tim23-1 inh, TIM10 inh, tim10-1 inh)
CC(C)COC(=O)c1cccc2c1-c1ccccc1/C2=N\O	SKKanGAS inh 74
CCOc1ccccc1NC(=O)CCC(=O)Nc1nnc(C2CCCCC2)s1	none
Cc1ccsc1/C=C/c1ccc2cccc(O)c2n1	SKKanGAS inh 100.6
O=C(N/N=C/c1c[nH]c2ccccc12)c1ccn(Cc2ccc(Cl)cc2Cl)n1	SKKanGAS inh 54.7
O=c1cc(O)c2c(=O)n(-c3ccccc3)c3ccccc3c2o1	SKKanGAS inh 102
CC(C)C(=O)NC(c1ccco1)c1ccc2cccnc2c1O (stereo not drawn)	SKKanGAS inh 87
CCOC(=O)c1sc(=NC(=O)c2cccc(OC)c2)n(C)c1C	none (no result: PfHsp90 set2)
COc1c2c(c(CCC(=O)O)c3c1C=CC(C)(C)O3)OC(C)(C)C=C2	none (no result: tim23-1 inh, TIM10 inh, SKKanGAS inh, tim10-1 inh)
CC(C)(C)OC(=O)N1CCCN(C(=O)c2ccc(Cl)cc2)CC1	none
CC(=O)c1sc(NC(=O)c2ccccc2)nc1-c1ccccc1	none
CC1=NN(c2nc(-c3ccc(F)cc3)cs2)C(=O)C1	none
NS(=O)(=O)c1ccc(CCNS(=O)(=O)c2ccc(Cl)nc2)cc1	none
Oc1c(Cl)cc(Cl)c2cccnc12	SKKanGAS inh 87, PfHsp90 set2 107 (no result: tim23-1 inh, TIM10 inh, tim10-1 inh)
COc1ccc(C2/C(=C(/O)c3ccc(C)cc3)C(=O)C(=O)N2C)c(OC)c1 (stereo not drawn)	none
Cc1conc1NC(c1cccs1)c1ccc2cccnc2c1O (stereo not drawn)	SKKanGAS inh 100 (no result: PfHsp90 set2, EBI2 antag)
c1ccc(CCNc2nc(-c3ccccn3)nc3ccccc23)cc1	SKKanGAS inh 113.3
Cc1ccc(-c2cc3nc(-c4ccc(Br)cc4)cc(N)n3n2)cc1	SKKanGAS inh 74.7
CCCc1nc2sc3c(c2c(=O)n1NC(=O)c1ccco1)CC(C)(C)OC3	none
O=C(Nc1nnc(C2=COCCO2)o1)c1cccc(C(F)(F)F)c1	SKKanGAS inh 56.2
O=C(Nc1ccccc1)Nc1cc(OCC(F)(F)F)cc(OCC(F)(F)F)c1	SKKanGAS inh 52 (no result: tim23-1 inh, TIM10 inh, tim10-1 inh)
CCOC(=O)COn1c(-n2nc(C)cc2C)nc2ccccc2c1=O	none
CC(C)(C)NC(=O)Cn1c(=O)n(CC(=O)NC(C)(C)C)c2ccccc21	none
Cc1csc2nc(CSc3nc4ccccc4o3)c(Br)n12	SKKanGAS inh 60
NC(=O)c1sc(-c2ccsc2)cc1NS(=O)(=O)c1ccc(C(F)(F)F)cc1	none (no result: PfHsp90 set2)
CCOC(=O)C1=Nc2ccccc2C1=[N+]=[N-]	SKKanGAS inh 103.1, PfHsp90 set2 122.3

Bioassay records as filed in PubChem BioAssay.
